# According to the supplement of paper PMC11732987, “Enantioselective OTUD7B fragment discovery through chemoproteomics screening and high-throughput optimisation” (Communications Chemistry, 2025):
# A number with no mark means an inactive call.
# Experiments:
# Experiment in all cases: log2 ratio of Biotin-Ahx-Ub-VS probe labelling (fragment/DMSO); higher = less target engagement (more negative = stronger competition), active = hit call of the paper (q ≤ 0.05, log2 ratio ≤ -1)
# Conditions in all cases: compound concentration: 200 uM; treatment time: 3 h
# OTUD6B = molecular target: T1, OTUD6B (UniProt Q8N6M0)
# T1 sequence (whole entry): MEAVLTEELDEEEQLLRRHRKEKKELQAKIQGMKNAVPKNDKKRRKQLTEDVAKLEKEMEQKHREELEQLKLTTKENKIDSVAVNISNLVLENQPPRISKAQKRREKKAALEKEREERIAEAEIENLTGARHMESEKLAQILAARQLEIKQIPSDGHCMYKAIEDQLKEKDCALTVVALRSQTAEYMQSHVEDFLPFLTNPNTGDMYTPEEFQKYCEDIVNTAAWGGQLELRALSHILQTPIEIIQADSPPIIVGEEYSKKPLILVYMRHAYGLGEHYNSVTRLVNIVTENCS
# Summary of the method: (§1)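 Fragment (200 µM) or vehicle was incubated for 3 h with triplicate HEK293T lysate samples of 495 µg, which were then treated with Biotin-Ahx-Ub-VS at 0.5 µM final for 1 h. Labelled DUBs were enriched on NeutrAvidin, digested with LysC and trypsin, and analysed by diaPASEF LC-MS/MS. Values are average log2 fragment/vehicle ratios from an unpaired t-test on global-median-normalised Spectronaut label-free quantities, using proteins with ≥2 unique peptides.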
# OTUD7B = molecular target: T2, OTUD7B (UniProt Q6GQQ9)
# T2 sequence (whole entry): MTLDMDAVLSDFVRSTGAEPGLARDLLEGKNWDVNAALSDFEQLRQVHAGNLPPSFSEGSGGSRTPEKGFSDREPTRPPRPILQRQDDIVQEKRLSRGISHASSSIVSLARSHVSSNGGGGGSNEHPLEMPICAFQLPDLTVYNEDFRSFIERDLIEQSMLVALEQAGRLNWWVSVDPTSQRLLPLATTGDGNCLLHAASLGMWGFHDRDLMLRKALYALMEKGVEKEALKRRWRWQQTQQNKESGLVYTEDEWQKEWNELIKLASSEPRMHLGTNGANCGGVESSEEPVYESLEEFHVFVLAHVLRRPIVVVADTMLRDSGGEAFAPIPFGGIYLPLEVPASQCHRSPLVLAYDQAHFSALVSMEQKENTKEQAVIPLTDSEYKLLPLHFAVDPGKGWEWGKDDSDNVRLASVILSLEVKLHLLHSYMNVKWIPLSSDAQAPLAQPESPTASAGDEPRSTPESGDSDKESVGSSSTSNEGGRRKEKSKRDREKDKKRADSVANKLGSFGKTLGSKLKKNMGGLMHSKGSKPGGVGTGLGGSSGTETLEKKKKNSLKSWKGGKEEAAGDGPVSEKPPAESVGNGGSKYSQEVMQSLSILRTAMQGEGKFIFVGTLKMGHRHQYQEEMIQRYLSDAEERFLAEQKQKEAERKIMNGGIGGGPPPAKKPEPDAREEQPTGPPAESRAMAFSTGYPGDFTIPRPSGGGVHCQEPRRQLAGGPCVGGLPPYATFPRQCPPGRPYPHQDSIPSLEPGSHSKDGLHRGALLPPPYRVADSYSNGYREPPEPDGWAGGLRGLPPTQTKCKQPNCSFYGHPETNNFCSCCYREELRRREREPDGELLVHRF
# Summary of the method: as §1
# PRPF8 = PRPF8 (UniProt Q6P2Q9)
# Summary of the method: as §1
# PSMD7 = molecular target: T3, PSMD7 (UniProt P51665)
# T3 sequence (whole entry): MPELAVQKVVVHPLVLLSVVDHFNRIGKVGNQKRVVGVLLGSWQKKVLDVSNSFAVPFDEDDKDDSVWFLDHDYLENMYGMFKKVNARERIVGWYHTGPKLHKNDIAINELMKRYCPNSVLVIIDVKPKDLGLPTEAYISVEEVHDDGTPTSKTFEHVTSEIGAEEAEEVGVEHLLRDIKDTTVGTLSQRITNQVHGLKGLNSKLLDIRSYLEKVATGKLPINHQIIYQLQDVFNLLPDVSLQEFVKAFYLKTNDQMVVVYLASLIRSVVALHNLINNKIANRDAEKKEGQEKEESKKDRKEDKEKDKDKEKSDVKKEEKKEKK
# Summary of the method: as §1
# UCHL1 = UCHL1 (UniProt P09936)
# Sequence of UCHL1 (P09936 whole entry, looked up): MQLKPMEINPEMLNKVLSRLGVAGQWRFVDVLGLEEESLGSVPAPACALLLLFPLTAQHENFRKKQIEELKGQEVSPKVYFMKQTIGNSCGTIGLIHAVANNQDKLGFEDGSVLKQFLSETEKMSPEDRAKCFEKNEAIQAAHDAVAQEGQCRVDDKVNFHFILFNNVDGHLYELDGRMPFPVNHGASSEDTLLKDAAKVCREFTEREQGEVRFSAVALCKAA
# Summary of the method: as §1
# UCHL3 = molecular target: T4, UCHL3 (UniProt P15374)
# T4 sequence (whole entry): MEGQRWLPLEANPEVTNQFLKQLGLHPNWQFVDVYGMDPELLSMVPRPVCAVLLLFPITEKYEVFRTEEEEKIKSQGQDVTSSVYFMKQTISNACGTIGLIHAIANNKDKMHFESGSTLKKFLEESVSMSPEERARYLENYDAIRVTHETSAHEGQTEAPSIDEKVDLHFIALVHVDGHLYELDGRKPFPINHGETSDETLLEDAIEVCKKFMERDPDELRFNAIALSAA
# Summary of the method: as §1
# UCHL5 = molecular target: T5, UCHL5 (UniProt Q9Y5K5)
# T5 sequence (whole entry): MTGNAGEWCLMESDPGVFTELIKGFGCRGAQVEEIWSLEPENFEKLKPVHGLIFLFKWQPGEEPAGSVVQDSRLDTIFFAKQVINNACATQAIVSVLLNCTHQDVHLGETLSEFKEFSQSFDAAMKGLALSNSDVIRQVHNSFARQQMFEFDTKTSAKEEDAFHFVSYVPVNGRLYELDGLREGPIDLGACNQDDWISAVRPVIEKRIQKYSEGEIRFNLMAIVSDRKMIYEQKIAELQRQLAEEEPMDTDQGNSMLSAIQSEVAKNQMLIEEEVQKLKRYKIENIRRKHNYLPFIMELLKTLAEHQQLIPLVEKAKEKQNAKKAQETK
# Summary of the method: as §1
# USP10 = USP10 (UniProt Q14694)
# Sequence of USP10 (Q14694 whole entry): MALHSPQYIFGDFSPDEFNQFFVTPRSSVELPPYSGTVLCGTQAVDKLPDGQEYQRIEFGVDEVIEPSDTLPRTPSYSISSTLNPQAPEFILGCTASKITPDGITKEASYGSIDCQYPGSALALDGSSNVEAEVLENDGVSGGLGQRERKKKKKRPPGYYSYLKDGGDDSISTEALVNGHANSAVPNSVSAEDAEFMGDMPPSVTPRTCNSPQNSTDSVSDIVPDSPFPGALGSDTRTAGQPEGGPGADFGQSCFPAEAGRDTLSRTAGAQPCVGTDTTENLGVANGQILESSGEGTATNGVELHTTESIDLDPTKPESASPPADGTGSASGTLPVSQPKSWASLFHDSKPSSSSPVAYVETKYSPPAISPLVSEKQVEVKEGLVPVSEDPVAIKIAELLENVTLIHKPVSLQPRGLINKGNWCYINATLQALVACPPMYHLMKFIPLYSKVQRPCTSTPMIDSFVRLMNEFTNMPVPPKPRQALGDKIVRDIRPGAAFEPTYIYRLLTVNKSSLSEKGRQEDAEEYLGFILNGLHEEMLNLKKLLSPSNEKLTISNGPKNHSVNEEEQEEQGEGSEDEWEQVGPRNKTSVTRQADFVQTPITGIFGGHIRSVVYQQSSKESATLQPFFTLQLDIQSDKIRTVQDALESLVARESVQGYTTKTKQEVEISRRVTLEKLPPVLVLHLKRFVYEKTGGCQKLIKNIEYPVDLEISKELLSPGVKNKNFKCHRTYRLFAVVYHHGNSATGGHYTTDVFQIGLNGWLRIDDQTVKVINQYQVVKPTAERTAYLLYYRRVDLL
# Summary of the method: as §1
# USP15 = molecular target: T6, USP15 (UniProt Q9Y4E8)
# T6 sequence (whole entry): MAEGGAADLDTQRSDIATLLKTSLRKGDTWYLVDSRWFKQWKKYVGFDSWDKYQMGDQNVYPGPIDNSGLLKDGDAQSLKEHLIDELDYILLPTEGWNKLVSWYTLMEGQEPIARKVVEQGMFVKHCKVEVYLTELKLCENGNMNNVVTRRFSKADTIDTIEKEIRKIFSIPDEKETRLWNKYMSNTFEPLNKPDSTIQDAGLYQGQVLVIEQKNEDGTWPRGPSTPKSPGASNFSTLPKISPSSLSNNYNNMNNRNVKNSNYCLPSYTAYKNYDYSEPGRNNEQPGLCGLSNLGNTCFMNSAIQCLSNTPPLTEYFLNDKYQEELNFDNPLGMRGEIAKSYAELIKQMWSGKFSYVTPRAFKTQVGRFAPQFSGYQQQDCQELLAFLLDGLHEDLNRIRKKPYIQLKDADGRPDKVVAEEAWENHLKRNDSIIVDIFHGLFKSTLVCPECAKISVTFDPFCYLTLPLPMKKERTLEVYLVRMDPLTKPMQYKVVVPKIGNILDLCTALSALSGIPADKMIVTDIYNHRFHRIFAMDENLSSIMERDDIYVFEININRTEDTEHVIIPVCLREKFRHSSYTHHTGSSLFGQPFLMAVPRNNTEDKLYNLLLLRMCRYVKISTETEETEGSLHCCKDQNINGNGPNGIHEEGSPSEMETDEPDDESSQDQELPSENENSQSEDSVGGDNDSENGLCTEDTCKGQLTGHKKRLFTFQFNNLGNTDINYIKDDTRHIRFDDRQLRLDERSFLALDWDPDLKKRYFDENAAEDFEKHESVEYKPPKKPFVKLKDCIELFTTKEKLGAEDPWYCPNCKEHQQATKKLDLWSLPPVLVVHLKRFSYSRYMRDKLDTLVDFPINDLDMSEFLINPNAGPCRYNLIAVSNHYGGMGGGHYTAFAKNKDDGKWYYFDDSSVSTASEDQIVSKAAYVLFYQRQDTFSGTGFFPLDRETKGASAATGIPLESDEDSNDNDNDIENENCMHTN
# Summary of the method: as §1
# USP16 = USP16 (UniProt Q9Y5T5)
# Sequence of USP16 (Q9Y5T5 whole entry, looked up): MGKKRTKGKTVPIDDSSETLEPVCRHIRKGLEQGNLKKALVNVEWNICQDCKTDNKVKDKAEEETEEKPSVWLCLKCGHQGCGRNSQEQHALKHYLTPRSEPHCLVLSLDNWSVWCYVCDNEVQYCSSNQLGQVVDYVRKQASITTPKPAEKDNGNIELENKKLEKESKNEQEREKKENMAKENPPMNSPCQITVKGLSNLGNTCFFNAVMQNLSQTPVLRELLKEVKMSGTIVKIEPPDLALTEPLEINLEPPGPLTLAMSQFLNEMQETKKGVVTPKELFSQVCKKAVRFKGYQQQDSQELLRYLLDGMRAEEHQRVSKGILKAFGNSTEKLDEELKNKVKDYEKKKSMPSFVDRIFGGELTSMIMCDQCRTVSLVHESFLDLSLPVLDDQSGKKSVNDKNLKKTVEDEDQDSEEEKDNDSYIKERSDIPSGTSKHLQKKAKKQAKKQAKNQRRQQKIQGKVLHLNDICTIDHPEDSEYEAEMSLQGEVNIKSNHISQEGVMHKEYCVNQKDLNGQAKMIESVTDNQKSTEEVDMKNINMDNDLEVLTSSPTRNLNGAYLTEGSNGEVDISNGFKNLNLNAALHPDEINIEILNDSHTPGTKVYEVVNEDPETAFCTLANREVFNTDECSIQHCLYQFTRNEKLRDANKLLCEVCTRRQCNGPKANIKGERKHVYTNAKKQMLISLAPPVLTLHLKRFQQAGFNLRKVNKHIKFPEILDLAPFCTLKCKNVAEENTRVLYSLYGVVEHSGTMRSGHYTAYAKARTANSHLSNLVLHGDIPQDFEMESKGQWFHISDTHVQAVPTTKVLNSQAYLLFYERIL
# Summary of the method: as §1
structure (smiles),measurement,setting,value
C[C@H]1CN(C(=O)CCl)CCN1C(=O)c1cnn(C)c1.Cl,log2 ratio of Biotin-Ahx-Ub-VS probe labelling,OTUD6B,-0.288
same,log2 ratio of Biotin-Ahx-Ub-VS probe labelling,OTUD7B,-0.168
same,log2 ratio of Biotin-Ahx-Ub-VS probe labelling,PRPF8,0.144
same,log2 ratio of Biotin-Ahx-Ub-VS probe labelling,PSMD7,-0.0809
same,log2 ratio of Biotin-Ahx-Ub-VS probe labelling,UCHL1,-2.38 (active)
same,log2 ratio of Biotin-Ahx-Ub-VS probe labelling,UCHL3,0.376
same,log2 ratio of Biotin-Ahx-Ub-VS probe labelling,UCHL5,-0.259
same,log2 ratio of Biotin-Ahx-Ub-VS probe labelling,USP10,0.0256
same,log2 ratio of Biotin-Ahx-Ub-VS probe labelling,USP15,-0.149
same,log2 ratio of Biotin-Ahx-Ub-VS probe labelling,USP16,-0.146
